# Test results taken from ChEMBL document CHEMBL2218924, “A broad activity screen in support of a chemogenomic map for kinase signalling research and drug discovery” (Biochem J, 2013).
# How the values were obtained:
# [1] = molecular target: Serine/threonine-protein kinase SIK1 (Homo sapiens) (UniProt P57059); settings: at 10 µM
# [2] = molecular target: Serine/threonine-protein kinase 33 (Homo sapiens) (UniProt Q9BYT3); settings: at 1 µM
# [3] = molecular target: Serine/threonine-protein kinase 33 (Homo sapiens) (UniProt Q9BYT3); settings: at 10 µM
# [4] = molecular target: Serine/threonine-protein kinase PLK2 (Homo sapiens) (UniProt Q9NYY3); settings: at 1 µM
# [5] = molecular target: Serine/threonine-protein kinase PLK2 (Homo sapiens) (UniProt Q9NYY3); settings: at 10 µM
# [6] = molecular target: Tyrosine-protein kinase SYK (Homo sapiens) (UniProt P43405); settings: at 1 µM
# [7] = molecular target: Tyrosine-protein kinase SYK (Homo sapiens) (UniProt P43405); settings: at 10 µM
# [8] = molecular target: T1, Mitogen-activated protein kinase kinase kinase 7 (Homo sapiens) (UniProt O43318); settings: at 1 µM
# T1 sequence (whole entry): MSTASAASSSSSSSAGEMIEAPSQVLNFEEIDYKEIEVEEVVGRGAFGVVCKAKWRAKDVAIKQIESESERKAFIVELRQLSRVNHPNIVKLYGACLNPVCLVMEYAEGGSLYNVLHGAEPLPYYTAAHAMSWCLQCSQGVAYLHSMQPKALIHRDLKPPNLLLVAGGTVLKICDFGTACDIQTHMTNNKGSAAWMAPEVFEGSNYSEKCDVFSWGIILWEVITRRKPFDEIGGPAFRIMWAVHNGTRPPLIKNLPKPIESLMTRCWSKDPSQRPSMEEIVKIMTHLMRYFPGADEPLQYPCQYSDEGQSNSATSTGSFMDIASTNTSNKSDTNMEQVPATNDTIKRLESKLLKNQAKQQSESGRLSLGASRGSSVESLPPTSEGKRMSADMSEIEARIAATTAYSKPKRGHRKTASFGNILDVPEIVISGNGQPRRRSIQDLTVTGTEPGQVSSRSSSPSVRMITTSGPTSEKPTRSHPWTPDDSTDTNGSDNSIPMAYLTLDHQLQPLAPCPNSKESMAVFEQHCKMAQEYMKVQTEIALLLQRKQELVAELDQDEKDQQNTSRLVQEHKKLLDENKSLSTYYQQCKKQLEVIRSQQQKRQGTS
# [9] = molecular target: T1, Mitogen-activated protein kinase kinase kinase 7 (Homo sapiens); settings: at 10 µM
# [10] = molecular target: T2, Serine/threonine-protein kinase TAO1 (Homo sapiens) (UniProt Q7L7X3); settings: at 1 µM
# T2 sequence (whole entry): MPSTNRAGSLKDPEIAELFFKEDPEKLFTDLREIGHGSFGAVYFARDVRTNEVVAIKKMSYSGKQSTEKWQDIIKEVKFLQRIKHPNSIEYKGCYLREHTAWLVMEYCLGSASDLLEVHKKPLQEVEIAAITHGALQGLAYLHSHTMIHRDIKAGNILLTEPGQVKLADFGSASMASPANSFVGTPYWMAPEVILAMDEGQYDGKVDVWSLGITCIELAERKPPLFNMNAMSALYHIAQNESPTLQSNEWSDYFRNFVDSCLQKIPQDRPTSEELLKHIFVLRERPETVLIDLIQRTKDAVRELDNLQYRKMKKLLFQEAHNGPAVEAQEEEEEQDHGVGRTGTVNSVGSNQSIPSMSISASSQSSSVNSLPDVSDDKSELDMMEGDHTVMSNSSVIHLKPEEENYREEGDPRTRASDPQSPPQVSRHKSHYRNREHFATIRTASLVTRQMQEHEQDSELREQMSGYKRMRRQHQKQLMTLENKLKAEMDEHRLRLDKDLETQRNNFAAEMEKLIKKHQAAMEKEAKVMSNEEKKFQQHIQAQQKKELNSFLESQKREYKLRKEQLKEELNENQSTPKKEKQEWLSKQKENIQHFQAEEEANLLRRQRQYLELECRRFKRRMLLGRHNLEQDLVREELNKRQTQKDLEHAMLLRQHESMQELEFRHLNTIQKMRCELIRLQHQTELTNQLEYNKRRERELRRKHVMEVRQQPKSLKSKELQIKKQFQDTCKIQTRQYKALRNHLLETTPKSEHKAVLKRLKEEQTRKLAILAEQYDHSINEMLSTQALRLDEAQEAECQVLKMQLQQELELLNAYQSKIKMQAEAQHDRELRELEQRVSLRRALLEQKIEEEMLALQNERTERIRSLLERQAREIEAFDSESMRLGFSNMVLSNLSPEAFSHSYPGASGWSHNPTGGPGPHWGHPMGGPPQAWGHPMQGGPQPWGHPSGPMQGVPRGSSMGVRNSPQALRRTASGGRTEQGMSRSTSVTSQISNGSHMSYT
# [11] = molecular target: T2, Serine/threonine-protein kinase TAO1 (Homo sapiens); settings: at 10 µM
# [12] = molecular target: T3, Serine/threonine-protein kinase TBK1 (Homo sapiens) (UniProt Q9UHD2); settings: at 1 µM
# T3 sequence (whole entry): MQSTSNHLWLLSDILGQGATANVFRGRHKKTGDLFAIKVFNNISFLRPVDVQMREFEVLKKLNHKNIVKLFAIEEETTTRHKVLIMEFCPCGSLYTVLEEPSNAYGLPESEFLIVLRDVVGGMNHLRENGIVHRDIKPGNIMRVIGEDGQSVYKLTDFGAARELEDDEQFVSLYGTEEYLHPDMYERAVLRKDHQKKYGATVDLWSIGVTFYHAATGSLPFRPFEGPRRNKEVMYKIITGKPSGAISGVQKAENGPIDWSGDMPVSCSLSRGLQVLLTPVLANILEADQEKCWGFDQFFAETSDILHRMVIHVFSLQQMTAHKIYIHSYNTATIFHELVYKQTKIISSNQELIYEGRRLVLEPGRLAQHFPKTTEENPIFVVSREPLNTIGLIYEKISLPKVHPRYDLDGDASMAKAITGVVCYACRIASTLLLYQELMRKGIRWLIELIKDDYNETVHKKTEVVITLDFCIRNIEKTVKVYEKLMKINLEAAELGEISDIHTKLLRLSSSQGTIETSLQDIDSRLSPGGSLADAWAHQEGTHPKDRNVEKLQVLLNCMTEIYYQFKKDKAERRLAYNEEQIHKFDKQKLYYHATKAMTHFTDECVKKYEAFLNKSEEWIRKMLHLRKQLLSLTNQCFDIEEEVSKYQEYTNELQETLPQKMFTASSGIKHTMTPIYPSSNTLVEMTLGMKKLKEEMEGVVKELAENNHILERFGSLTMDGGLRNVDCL
# [13] = molecular target: SRSF protein kinase 1 (Homo sapiens) (UniProt Q96SB4); settings: at 10 µM
# [14] = molecular target: SRSF protein kinase 2 (Homo sapiens) (UniProt P78362); settings: at 10 µM
# [15] = molecular target: T4, Serine/threonine-protein kinase TAO2 (Homo sapiens) (UniProt Q9UL54); settings: at 1 µM
# T4 sequence (whole entry): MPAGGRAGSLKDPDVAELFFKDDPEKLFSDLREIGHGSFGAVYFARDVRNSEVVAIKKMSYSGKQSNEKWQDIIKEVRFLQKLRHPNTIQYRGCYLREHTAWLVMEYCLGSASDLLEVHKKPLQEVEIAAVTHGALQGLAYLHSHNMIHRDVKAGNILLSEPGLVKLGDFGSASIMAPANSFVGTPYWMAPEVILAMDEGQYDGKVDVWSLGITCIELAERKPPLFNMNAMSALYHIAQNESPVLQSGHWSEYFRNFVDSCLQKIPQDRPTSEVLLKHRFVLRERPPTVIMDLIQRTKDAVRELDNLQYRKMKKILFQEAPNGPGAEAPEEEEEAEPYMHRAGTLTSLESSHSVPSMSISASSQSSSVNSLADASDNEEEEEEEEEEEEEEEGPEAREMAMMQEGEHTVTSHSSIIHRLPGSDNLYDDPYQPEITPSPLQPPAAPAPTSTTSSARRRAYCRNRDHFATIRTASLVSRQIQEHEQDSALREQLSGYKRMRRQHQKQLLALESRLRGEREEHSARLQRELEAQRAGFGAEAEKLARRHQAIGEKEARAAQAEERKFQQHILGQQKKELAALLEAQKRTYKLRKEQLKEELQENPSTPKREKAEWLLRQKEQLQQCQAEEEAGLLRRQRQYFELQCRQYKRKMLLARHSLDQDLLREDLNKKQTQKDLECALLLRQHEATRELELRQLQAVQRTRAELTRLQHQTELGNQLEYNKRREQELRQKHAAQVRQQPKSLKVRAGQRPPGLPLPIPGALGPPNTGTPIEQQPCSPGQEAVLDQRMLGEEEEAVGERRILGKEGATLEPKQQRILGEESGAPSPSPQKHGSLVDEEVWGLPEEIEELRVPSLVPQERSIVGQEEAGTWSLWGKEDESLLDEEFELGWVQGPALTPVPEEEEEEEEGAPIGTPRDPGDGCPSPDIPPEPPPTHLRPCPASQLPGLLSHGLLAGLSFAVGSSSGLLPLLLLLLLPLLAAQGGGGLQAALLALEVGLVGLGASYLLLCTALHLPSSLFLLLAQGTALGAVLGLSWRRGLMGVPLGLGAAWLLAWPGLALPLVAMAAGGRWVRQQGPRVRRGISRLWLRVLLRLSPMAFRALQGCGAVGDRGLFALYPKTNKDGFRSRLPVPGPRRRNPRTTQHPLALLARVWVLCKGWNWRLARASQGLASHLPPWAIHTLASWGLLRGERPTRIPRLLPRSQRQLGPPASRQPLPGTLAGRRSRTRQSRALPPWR
# [16] = molecular target: T4, Serine/threonine-protein kinase TAO2 (Homo sapiens); settings: at 10 µM
# [17] = molecular target: T5, Serine/threonine-protein kinase TAO3 (Homo sapiens) (UniProt Q9H2K8); settings: at 1 µM
# T5 sequence (whole entry): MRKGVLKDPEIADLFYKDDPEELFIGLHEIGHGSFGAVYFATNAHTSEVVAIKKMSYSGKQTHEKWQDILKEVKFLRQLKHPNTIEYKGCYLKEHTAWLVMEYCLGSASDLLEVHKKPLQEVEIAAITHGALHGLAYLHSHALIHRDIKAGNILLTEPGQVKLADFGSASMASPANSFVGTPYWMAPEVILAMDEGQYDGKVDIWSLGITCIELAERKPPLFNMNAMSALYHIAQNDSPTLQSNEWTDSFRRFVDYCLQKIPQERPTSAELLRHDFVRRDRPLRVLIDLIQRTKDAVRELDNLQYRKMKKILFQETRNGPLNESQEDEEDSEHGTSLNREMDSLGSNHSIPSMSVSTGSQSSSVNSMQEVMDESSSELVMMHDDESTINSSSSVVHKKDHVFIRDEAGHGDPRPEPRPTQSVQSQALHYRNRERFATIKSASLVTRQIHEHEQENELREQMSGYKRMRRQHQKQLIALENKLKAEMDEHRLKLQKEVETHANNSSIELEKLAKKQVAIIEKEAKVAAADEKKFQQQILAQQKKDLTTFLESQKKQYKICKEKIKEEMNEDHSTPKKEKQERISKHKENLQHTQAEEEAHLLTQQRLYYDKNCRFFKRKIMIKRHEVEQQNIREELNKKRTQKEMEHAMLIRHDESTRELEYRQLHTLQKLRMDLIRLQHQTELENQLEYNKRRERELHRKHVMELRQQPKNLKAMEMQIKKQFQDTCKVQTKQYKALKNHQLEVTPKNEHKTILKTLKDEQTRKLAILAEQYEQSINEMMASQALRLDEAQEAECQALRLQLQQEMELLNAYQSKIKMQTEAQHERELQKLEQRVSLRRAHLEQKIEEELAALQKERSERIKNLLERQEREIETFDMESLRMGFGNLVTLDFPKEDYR
# [18] = molecular target: T5, Serine/threonine-protein kinase TAO3 (Homo sapiens); settings: at 10 µM
# [19] = molecular target: SRSF protein kinase 1 (Homo sapiens) (UniProt Q96SB4); settings: at 1 µM
# [20] = molecular target: SRSF protein kinase 2 (Homo sapiens) (UniProt P78362); settings: at 1 µM
# Sequence of SRSF protein kinase 2 (Homo sapiens) (P78362 whole entry, looked up): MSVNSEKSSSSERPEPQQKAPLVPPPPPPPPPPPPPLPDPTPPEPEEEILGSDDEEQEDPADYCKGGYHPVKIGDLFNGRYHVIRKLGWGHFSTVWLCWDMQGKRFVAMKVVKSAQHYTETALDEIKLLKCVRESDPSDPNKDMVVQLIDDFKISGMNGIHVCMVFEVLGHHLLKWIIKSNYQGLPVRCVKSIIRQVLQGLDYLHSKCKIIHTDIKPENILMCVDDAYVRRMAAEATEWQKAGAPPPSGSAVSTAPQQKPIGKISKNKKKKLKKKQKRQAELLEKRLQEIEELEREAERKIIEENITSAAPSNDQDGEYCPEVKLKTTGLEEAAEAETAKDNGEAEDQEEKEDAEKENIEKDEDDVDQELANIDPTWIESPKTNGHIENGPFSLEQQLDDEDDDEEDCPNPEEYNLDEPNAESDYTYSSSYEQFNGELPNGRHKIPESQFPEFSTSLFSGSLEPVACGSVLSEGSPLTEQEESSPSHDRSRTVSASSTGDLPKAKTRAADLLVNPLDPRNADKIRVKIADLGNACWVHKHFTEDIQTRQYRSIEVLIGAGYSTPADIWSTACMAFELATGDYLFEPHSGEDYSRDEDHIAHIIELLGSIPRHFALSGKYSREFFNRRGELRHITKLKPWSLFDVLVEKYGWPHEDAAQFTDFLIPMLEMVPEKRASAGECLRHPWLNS
# Sequence of Serine/threonine-protein kinase PLK2 (Homo sapiens) (Q9NYY3 whole entry, looked up): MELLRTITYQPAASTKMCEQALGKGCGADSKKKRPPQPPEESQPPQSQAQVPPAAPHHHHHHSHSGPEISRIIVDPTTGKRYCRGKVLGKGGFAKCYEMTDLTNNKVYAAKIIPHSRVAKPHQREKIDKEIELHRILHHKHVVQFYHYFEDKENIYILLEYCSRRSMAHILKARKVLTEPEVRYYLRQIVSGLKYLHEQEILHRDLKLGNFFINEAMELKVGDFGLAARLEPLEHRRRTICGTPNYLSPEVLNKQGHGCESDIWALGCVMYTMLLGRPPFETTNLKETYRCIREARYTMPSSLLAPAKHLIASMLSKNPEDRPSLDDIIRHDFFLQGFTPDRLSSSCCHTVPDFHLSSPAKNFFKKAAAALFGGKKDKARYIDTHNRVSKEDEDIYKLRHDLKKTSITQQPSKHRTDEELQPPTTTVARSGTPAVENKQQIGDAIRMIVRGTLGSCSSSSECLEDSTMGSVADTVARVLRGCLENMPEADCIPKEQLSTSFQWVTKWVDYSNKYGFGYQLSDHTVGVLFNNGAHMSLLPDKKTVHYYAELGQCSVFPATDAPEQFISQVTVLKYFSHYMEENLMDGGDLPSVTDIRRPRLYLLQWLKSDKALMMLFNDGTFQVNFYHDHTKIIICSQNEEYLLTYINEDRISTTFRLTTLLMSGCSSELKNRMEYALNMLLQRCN
# Sequence of SRSF protein kinase 1 (Homo sapiens) (Q96SB4 whole entry): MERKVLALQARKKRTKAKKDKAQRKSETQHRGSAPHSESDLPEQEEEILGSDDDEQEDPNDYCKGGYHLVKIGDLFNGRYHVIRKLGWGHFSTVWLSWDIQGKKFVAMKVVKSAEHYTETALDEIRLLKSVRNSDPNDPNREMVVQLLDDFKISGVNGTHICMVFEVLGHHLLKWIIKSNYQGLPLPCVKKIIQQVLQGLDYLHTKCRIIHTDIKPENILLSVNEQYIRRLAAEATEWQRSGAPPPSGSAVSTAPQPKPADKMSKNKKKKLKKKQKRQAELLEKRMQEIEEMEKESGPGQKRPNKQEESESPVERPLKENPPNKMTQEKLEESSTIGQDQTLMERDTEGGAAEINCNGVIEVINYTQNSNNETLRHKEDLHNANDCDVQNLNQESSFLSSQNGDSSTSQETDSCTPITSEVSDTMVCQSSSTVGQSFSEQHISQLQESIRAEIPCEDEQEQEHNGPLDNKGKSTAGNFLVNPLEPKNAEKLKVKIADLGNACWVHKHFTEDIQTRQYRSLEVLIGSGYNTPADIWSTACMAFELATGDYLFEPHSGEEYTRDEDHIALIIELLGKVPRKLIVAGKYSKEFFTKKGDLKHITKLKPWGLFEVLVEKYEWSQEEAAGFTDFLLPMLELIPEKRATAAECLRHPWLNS
# Sequence of Serine/threonine-protein kinase SIK1 (Homo sapiens) (P57059 whole entry): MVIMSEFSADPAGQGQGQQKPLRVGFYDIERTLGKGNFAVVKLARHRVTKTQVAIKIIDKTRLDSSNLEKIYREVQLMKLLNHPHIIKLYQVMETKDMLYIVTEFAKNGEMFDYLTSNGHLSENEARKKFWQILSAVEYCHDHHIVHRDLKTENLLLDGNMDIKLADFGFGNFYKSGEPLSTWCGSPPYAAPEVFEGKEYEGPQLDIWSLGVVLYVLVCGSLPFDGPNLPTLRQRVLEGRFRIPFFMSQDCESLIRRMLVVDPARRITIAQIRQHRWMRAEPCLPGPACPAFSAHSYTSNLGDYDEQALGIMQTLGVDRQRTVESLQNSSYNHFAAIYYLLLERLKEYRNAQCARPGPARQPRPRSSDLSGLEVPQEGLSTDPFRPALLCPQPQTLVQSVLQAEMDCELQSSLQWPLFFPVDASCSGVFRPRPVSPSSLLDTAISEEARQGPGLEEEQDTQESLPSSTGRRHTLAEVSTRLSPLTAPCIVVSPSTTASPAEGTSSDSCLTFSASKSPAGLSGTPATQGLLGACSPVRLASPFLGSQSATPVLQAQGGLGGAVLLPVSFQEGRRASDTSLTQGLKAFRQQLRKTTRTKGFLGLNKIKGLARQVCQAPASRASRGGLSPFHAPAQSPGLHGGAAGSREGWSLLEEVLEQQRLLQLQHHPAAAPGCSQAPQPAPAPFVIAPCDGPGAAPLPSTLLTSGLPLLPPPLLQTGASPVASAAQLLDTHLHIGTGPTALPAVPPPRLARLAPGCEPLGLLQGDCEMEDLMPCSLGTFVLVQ
# Sequence of Serine/threonine-protein kinase 33 (Homo sapiens) (Q9BYT3 whole entry, looked up): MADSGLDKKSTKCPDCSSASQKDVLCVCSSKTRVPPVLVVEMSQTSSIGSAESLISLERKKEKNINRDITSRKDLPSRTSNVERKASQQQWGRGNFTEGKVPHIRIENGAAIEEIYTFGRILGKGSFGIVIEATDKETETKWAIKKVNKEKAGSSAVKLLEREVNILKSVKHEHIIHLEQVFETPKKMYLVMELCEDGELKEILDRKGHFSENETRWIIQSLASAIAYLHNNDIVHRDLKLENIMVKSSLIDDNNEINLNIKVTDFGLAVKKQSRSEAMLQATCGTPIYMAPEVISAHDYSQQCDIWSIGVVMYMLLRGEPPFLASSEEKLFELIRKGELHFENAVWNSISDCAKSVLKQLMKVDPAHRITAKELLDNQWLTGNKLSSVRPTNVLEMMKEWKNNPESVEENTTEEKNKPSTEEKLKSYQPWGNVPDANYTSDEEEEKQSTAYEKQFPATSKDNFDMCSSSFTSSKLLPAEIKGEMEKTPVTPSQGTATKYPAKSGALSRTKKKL
smiles,measurement,setting,value
O=C1Cc2c([nH]c3ccc(Br)cc23)-c2ccccc2N1,residual activity,[1],36%
same,residual activity,[2],97%
same,residual activity,[3],81%
same,residual activity,[4],99%
same,residual activity,[5],91%
same,residual activity,[6],72%
same,residual activity,[7],25%
same,residual activity,[8],81%
same,residual activity,[9],68%
same,residual activity,[10],76%
same,residual activity,[11],28%
same,residual activity,[12],53%
O=C(NC(NC(=S)Nc1ccc(F)c([N+](=O)[O-])c1)C(Cl)(Cl)Cl)C(c1ccccc1)c1ccccc1 (centres undefined),residual activity,[13],92%
same,residual activity,[14],98%
same,residual activity,[2],98%
same,residual activity,[3],91%
same,residual activity,[4],90%
same,residual activity,[5],87%
same,residual activity,[9],92%
same,residual activity,[10],93%
same,residual activity,[11],83%
same,residual activity,[15],91%
same,residual activity,[16],92%
same,residual activity,[17],96%
same,residual activity,[18],90%
same,residual activity,[12],96%
Cc1cc(C)c(/C=C2\C(=O)Nc3ccccc32)[nH]1,residual activity,[19],104%
same,residual activity,[2],69%
same,residual activity,[3],47%
same,residual activity,[8],76%
same,residual activity,[9],71%
same,residual activity,[16],105%
NCCNc1ncc(C(N)=O)c(Nc2cccc(C(F)(F)F)c2)n1,residual activity,[1],20%
same,residual activity,[6],6%
same,residual activity,[7],0%
same,residual activity,[8],78%
same,residual activity,[9],25%
same,residual activity,[10],78%
same,residual activity,[11],28%
same,residual activity,[17],73%
same,residual activity,[18],32%
same,residual activity,[12],79%
COc1cc2nccc(Oc3ccc(NC(=O)Nc4cc(C)on4)c(Cl)c3)c2cc1OC,residual activity,[19],98%
same,residual activity,[20],99%
same,residual activity,[2],81%
same,residual activity,[3],73%
same,residual activity,[4],105%
same,residual activity,[5],98%
same,residual activity,[11],52%
same,residual activity,[15],73%
same,residual activity,[16],43%
same,residual activity,[17],82%
same,residual activity,[18],57%
same,residual activity,[12],82%
O=S(=O)(NCCNC/C=C/c1ccc(Br)cc1)c1cccc2cnccc12,residual activity,[1],57%
same,residual activity,[11],59%
same,residual activity,[18],61%
Nc1nccc(-c2c(-c3ccc(F)cc3)ncn2C2CCNCC2)n1,residual activity,[1],54%
same,residual activity,[14],70%
same,residual activity,[9],79%
same,residual activity,[16],80%
Fc1ccc(-c2nc3n(c2-c2ccncc2)CCS3)cc1,residual activity,[13],93%
same,residual activity,[14],79%
same,residual activity,[9],88%
same,residual activity,[10],99%
same,residual activity,[11],83%
same,residual activity,[18],76%
O=c1c(-c2ccc(F)cc2)c(-c2ccncc2)[nH]n1-c1ccc(Cl)cc1,residual activity,[6],41%
same,residual activity,[7],37%
same,residual activity,[16],77%
same,residual activity,[17],99%
COc1ccc(CNC(=O)Nc2ncc([N+](=O)[O-])s2)cc1,residual activity,[14],78%
same,residual activity,[9],79%
same,residual activity,[12],59%
